# Apoferritin bind: candidate novel general anesthetic via apoferritin binding; P02791; apoferritin/1-aminoanthracene competitive binding, fluorescence; Potency, µM (top dose mostly 77.5 µM), inactives show at the highest dose activity change, negative = displacement, actives largely listed as inhibitors; actives 0.074% (n = 350,000); AID 485281; note: % is set by controls: 0 for no effect and ±100 for the full control effect; nearly all actives have a fitted effect of over 20% in size
# Target sequence (P02791 2-175 limits assumed): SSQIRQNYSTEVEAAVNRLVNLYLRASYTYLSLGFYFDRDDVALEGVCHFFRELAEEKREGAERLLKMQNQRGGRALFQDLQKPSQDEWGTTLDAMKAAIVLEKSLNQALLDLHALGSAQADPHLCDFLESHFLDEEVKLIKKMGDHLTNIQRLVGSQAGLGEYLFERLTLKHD
#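 Probe: 1-aminoanthracene (50% saturated, PBS). Protein: horse-spleen apoferritin, 10 uM. Incubation: 10 min, room temperature. Detection: 380 nm excitation, 535 nm emission. Analysis: normalized response, four-parameter Hill.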
# B2AR arrestin: beta2AR (human) beta-arrestin recruitment activity | P07550 | actives 0.02% (n = 330,000) | beta-arrestin recruitment to beta2AR, cell-based reporter | AID 492947 | Potency, µM (top dose mostly 46.1 µM), for the others: top-dose activation, hits mostly activators;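 note: 0% = DMSO controls and full agonism = EC100 isoproterenol or metaproterenol; nearly all actives have a fitted effect of over 65% in size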
# FEN1 inh-1: inhibitors of human flap endonuclease 1. P39748. Recombinant FEN1 flap cleavage, fluorescence, 15 min. Potency, µM (series often up to 114 µM), without a hit: at the highest dose activity change, negative = inhibition, actives largely listed as inhibitors. actives 0.35% (n = 390,000). AID 588795; note: % is set by controls: 0 for no effect and ±100 for the full control effect; nearly all actives have a fitted effect of over 65% in size
# Target sequence (P39748 whole entry, looked up): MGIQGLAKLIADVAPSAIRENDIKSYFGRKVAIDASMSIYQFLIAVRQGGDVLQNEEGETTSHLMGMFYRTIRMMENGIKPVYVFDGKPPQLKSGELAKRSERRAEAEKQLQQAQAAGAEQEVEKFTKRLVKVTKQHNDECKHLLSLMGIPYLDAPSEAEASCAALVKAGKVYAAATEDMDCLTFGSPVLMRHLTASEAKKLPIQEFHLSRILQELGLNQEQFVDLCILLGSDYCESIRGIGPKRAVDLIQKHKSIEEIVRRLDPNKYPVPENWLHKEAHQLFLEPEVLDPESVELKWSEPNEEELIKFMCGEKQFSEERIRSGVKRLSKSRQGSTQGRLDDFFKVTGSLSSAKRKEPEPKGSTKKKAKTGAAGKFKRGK
#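 Nuclease activity of 10 nM FEN1 was measured after 15 min of room-temperature exposure to titrated compounds, by adding 50 nM flap substrate and reading plates at 0 and 15 min.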
# Tb PGK inh: inhibitors of T. brucei phosphoglycerate kinase; P07378; PGK/GAPDH coupled, Kinase-Glo luminescence, 60 min; Potency, µM (highest dose often 57.5 µM), for inactives: at the highest dose activity change, negative = inhibition, hits mostly inhibitors; actives 0.043% (n = 380,000); AID 602233; note: % is set by controls: 0 for no effect and ±100 for the full control effect; nearly all actives have a fitted effect of over 60% in size
#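 Luminescent ATP detection (Kinase-Glo Plus) follows a 60-minute room-temperature incubation, with wells lacking PGK as controls. Buffer: 100 mM TEA (pH 7.6), 5 mM MgCl2, 0.01% Tween-20. Coupling enzyme GAPDH (100 nM final) supplies unstable 1,3-BPG in-well.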
# Pin1 inhibitor: inhibitors of human Pin1; actives 0.009% (n = 390,000); Potency, µM (titrated, usually from 115 µM), for inactives: at the top dose activity, negative = inhibition, usual class: inhibitors; AID 504891; Pin1 FP peptide displacement, HiFluor488, 10 min; active = well fitted inhibition curve with a large enough effect in the polarisation, with a control signal flat, not every such curve was filed as active; inconclusive = small, poorly fitted or top-dose-only effect, or effect the other way, or a change in a side signal; inactive = no such curve, though single readings can be large or run the other way; the % refers to the polarisation; note: % is set by controls: 0 for no effect and ±100 for the full control effect
# Target sequence (Q13526 whole entry, looked up): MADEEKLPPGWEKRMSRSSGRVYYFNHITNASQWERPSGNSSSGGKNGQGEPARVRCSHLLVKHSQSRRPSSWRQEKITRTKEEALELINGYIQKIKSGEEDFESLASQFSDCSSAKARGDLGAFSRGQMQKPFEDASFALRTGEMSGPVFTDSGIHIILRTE
# BCR signal inh: chronic active BCR signaling inhibition | AID 493014 | Potency, µM (top dose mostly 46.1 µM), for the others: top-dose activity change, negative = inhibition, most hits filed as inhibitors | actives 0.05% (n = 340,000) | ABC-DLBCL IkBa-CBG/CBR reporter, luminescence ratio, 4 h; active = well fitted inhibition curve with a large enough effect in the signal ratio, with a control signal flat, not every such curve was filed as active; inconclusive = small, poorly fitted or top-dose-only effect, or effect the other way, or a change in a side signal; the % refers to the signal ratio;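 note: plate controls were basal doxycycline-induced cells for no effect and cells given 10 µM MG132 for full effect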
#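 TMD8 ABC-DLBCL cells carrying doxycycline-inducible green luciferase fused to IkappaBalpha plus unfused red luciferase were exposed to compounds (up to 46 uM) for 4 hrs at 37C. Activity came from the overlap-corrected green/red luminescence ratio.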
# FEN1 inh-2: confirmation of human FEN1 inhibitors | shares compounds with FEN1 inh-1 | FEN1 flap cleavage, TAMRA/BHQ2 fluorogenic DNA substrate | Potency, µM, most hits filed as inhibitors | actives 79% (n = 880) | AID 720498; note: nearly all actives have a fitted effect of over 60% in size
# Active calls of the source: *; i = inactive; ? = inconclusive; . = no result shown; [ ] = remark or other dose. Compounds with a hit are over-represented: about 0.45% of the library has one in this group of screens. Unless noted, calls come from the whole dose curve; as a rule, active = well fitted curve in the direction sought with a large enough effect; inconclusive = small, poorly fitted or top-dose-only effect, or another doubt; inactive = no such curve, though single readings can be large; an effect the other way counts as inactive or inconclusive. Potency is the fitted concentration of half-maximal effect.
SMILES,Apoferritin bind,B2AR arrestin,FEN1 inh-1,Tb PGK inh,Pin1 inhibitor,BCR signal inh,FEN1 inh-2
COc1cc(/C=C(\C#N)c2nc3ccc(C)cc3[nH]2)cc([N+](=O)[O-])c1O,?,0.2%,50.1µM*,-16.1%,.,?,?
Brc1cccc[n+]1C/C=C/C[n+]1ccccc1Br,.,.,-2.2%,.,.,.,.
Cc1cc(N/N=C/c2ccc(O)cc2)c2cccc(C)c2n1,-15.0%,-1.6%,?,-9.0%,-1.7%,?,37.9*
Cc1ccc(S(=O)(=O)c2cc(Nc3ccccc3)ccc2O)cc1,.,-1.4%,?,2.8%,-23.0%,14.9%,.
COc1ccc(OC)c(NC(=O)C(OC(=O)CNC(=O)c2ccccc2)c2ccccc2)c1 (stereo not given),.,.,.,.,1.2%,.,.
CN(CCC#N)C(=O)COC(=O)c1c2c(nc3ccccc13)/C(=C/c1ccco1)CC2,8.0%,0.4%,50.1µM*,?,?,?,67.5*
O=S1(=O)N=C(Oc2ccc(Br)cc2)c2ccccc21,.,.,.,.,-1.4%,.,.
O=C(O)c1ccc(N2C(=O)c3cccc4cccc(c34)C2=O)cc1,2.0%,0.4%,-2.1%,4.6%,-2.4%,?,.
CN=c1scc(C)n1/N=C/c1ccc(O)c(O)c1O,?,-0.1%,79.4µM*,-13.6%,?,?,33.8*
CC(=O)N1CCc2cc(S(=O)(=O)N3CCN(S(=O)(=O)c4c(F)cccc4F)CC3)ccc21,.,.,.,.,0.0%,.,.
O=C(Nc1ccccc1-c1cn2c(CN3CCNCC3)csc2n1)c1cnc2ccccc2n1,.,.,28.2µM*,.,.,.,23.9*
CCC1CCCCN1CCCNC(=O)c1cc2c(Cl)nc3ccc(C)cc3c2s1 (stereo not given),-7.9%,.,89.1µM*,-1.9%,13.5%,.,?
O=C1CCC2=C1C1(CCCC1)N=C(Nc1nc3ccccc3o1)N2,.,.,.,.,0.8%,.,.
CN1CCCC1CCNc1ccc2sc3ccccc3c(=O)c2c1 (stereo not given),.,.,39.8µM*,10.6%,2.8%,.,37.9*
O=C(O)c1ccc2nc(-c3ccco3)c(-c3ccco3)nc2c1,212.6%,-0.1%,35.5µM*,?,?,?,15.1*
COc1ccc(S(=O)(=O)Nc2cc(Sc3ncn[nH]3)c(O)c3ccccc23)cc1,-20.4%,-0.3%,6.31µM*,.,?,?,?
O=[N+]([O-])c1ccc(Nc2ccccc2)c2nonc12,-12.6%,-0.3%,-16.5%,-7.1%,48.2%,9.5%,.
Cc1c(C(=O)O)c(O)cc2c1C(=O)c1c(O)c([C@@H]3O[C@H](CO)[C@@H](O)[C@H](O)[C@H]3O)c(O)c(O)c1C2=O,.,-0.1%,?,?,?,17.1%,84.9*
COc1ccc(OC)c(/C(O)=C/C(=O)C(=O)Nc2cc(C)cc(C)c2)c1,?,0.2%,?,-7.3%,5.4%,?,42.6*
COc1cc(/C=C2\SC(c3ccc(C)cc3)=NC2=O)cc(OC)c1O,-4.6%,-0.9%,?,-30.0%,?,0.5%,.
Cc1cc2oc3cc(NCCC4CCCN4C)ccc3c(=O)c2cc1C (stereo not given),.,.,35.5µM*,-0.7%,-0.6%,.,33.8*
CO[C@H]1C[C@@H]2C[C@H](O)C[C@@H](CC(=O)O[C@@H](/C=C\CC(C)C)C[C@@H]3CC[C@H](C)[C@@H](C1)O3)O2,5.2%[15.3 µM],.,.,.,.,.,.
C/C(=N\Nc1nc2ccccc2c(=O)n1O)c1ccco1,-7.3%,-0.3%,?,-16.1%,-8.7%,?,30.1*
CC(=O)c1sc2nc(CSc3nnnn3-c3ccccc3)[nH]c(=O)c2c1C,?,0.1%,79.4µM*,-11.7%,?,?,?
CC(=O)Oc1cc(C(=O)OCC(=O)N2CCc3ccccc3C2)cc(OC(C)=O)c1OC(C)=O,.,-0.2%,25.1µM*,?,-17.6%,-19.3%,23.9*
SMILES,Apoferritin bind,B2AR arrestin,FEN1 inh-1,Tb PGK inh,Pin1 inhibitor,BCR signal inh,FEN1 inh-2
Nc1cccc2c(O)cc(S(=O)(=O)O)cc12,.,.,8.91µM*,17.8µM*,?,.,42.6*
O=C(CCN1C(=O)/C(=C\C=C\c2ccccc2)SC1=S)Nc1ccc(C(=O)O)cc1,-5.0%,0.3%,-19.1%,-15.5%,.,?,?
COc1cc2ncnc(N(C)Cc3csc(C)n3)c2cc1-c1ccc2c(c1)OCO2,.,.,.,.,6.0%,.,.
Cc1cc(=O)c2c(o1)C(=O)c1occc1C2=O,.,.,50.1µM*,?,.,.,?
Cc1cc2c(s1)c(/C=N/O)c(C(=O)NCc1ccccc1F)n2C,.,.,.,.,0.4%,.,.
CC1=C(C(=O)Nc2ccccc2)C(c2ccc[nH]2)n2ncnc2N1 (stereo not given),2.9%,-0.4%,?,.,?,?,75.7*
Nc1cccc(C(=O)OCC(=O)Nc2cccc3c2C(=O)c2ccccc2C3=O)c1,-6.0%,-1.5%,0.5%,i,?,?,.
O=S(=O)(c1ccc2c(c1)OCO2)N1CCN(S(=O)(=O)c2c(F)cccc2F)CC1,.,.,.,.,4.7%,.,.
Cc1cc2c(s1)c1cnn(Cc3cc(F)c(F)c(F)c3F)c(=O)c1n2C,.,.,.,.,2.2%,.,.
CCN1/C(=C/c2ccc3cc(C)ccc3[n+]2CC)Sc2cc(C)ccc21,-19.0%,0.3%,?,i,?,?,7.57*
COc1ccc(CN(Cc2ccccc2)C(=O)c2ccccc2)cc1COc1ccc(NC(C)=O)cc1,.,.,.,.,18.5%,.,.
COc1ccccc1Nc1cc2cc(Br)ccc2c(=O)[nH]1,.,.,1.1%,-8.0%,-2.2%,.,.
CCc1ccc(N=C2NC(=O)/C(=C/c3cc(Br)c(OCC(=O)O)c(OC)c3)S2)cc1,-6.8%,0.1%,50.1µM*,-28.2%,.,7.6%,75.7*
O=C(NNc1cc(N2CCOCC2)nc(N2CCOCC2)n1)c1ccc([N+](=O)[O-])cc1,-22.8%,-0.2%,-0.9%,-5.6%,?,-0.5%,?

# Bioassay records: PubChem, National Center for Advancing Translational Sciences (NCATS)
